Source: PubChem BioAssay (National Center for Advancing Translational Sciences (NCATS))
PNC assembly inh = inhibitors of perinucleolar compartment assembly. PC3M PTB-GFP, PNC prevalence imaging, 16 h; stronger effect = lower value. activity change (PNC), negative = inhibition, % at 10 µM. hit rate 3.1% among 140,000. AID 2417;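 active = readout at or below -70, meaning at least 70% loss of cells showing the perinucleolar compartment, a nuclear body marking cancer cells; inconclusive = readout between -30 and a set limit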;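 note: plate controls were DMSO wells for no effect and camptothecin positive control wells for full effect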
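Read-out is percentage of cells bearing a perinucleolar compartment, from automated 20x imaging of fixed, Hoechst-stained PC3M PTB-GFP cells. Cells were seeded 4 h, then exposed 16 h to compound (23 nl of library stock) in duplicate plates.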
IMPase cell inh = cell-permeable inhibitors of inositol monophosphatase (IMPase); P97697; CHO-M1 cells, IP1 accumulation, HTRF TR-FRET ratio; inhibition (IP1 accumulation), % at 46.1 µM; 120,000 tested, under 10 active; AID 901; active = well fitted curve in the direction sought with a large enough effect in the signal ratio, not every such curve was filed as active; inconclusive = small, poorly fitted or top-dose-only effect, or a change in a side signal; inactive = no such curve, though single readings can be large or run the other way; the % refers to the signal ratio;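 note: cells stimulated with carbachol in lithium chloride buffer; plate controls were DMSO basal wells for no effect and reference inhibitor wells for full effect; higher means more IMPase inhibition seen as more IP1 and lower FRET ratio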
Target sequence (P97697 whole entry, looked up): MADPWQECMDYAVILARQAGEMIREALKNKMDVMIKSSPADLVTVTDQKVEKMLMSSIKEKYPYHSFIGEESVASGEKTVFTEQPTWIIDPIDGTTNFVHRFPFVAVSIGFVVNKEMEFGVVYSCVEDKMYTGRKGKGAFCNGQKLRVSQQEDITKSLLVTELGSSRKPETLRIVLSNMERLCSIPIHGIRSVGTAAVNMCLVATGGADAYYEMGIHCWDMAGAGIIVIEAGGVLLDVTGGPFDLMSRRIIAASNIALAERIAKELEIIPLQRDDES
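In this qHTS, compounds (final up to 46 uM) act on CHO-M1 cells that are then activated through the M1 receptor with carbachol, in pH 7.4 buffer containing 50 mM LiCl, for 30 min. IP1 accumulation is quantified by the IP-One immunoassay.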
IMPase Li inh = IMPase inhibition in cells with lithium potentiation; CHO-M1 cells, IP1 TR-FRET (IP-One), carbachol + lithium; Potency, µM (top dose mostly 59.4 µM), without a hit: top-dose activity, negative = IMPase inhibition, hits mostly inhibitors; hit rate 0.35% among 210,000; AID 1457;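 note: IP1 builds up when IMPase is blocked and the TR-FRET signal falls; potency is the fitted concentration of half-maximal effect; plate controls were basal vehicle for no effect and high inhibitor control for full effect; nearly all actives have a fitted effect of over 50% in size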
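IP1 accumulation measured by competitive TR-FRET in lysed CHO-M1 cells after 30 min compound exposure at 37C, with a small lithium addition to potentiate weak responses. Hill-equation AC50 from ratio and donor-channel data.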
HPGD inh = blocks human HPGD enzyme activity | P15428 | purified HPGD, NADH fluorescence kinetic, PGE2 substrate | Potency, µM, for inactives: at the highest dose activity change, negative = inhibition, usual class: inhibitors | hit rate 4.3% among 150,000 | AID 894; active = well fitted inhibition curve with a large enough effect, not every such curve was filed as active; inconclusive = small, poorly fitted or top-dose-only effect, or another doubt; inactive = no such curve, though single readings can be large or run the other way; note: potency is the fitted concentration of half-maximal effect
Target sequence (P15428 whole entry, looked up): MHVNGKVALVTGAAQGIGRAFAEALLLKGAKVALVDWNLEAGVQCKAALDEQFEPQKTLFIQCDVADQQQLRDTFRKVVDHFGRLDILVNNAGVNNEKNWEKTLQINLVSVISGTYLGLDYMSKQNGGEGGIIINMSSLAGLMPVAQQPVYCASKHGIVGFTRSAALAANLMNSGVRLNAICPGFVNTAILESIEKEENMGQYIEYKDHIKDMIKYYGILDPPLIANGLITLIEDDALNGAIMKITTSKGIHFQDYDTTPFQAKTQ
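20 nM HPGD preincubated 15 min at room temperature with compound in 50 mM Tris-HCl pH 8, 0.01% Tween 20. Started with 1 mM NAD+ and 30 uM prostaglandin E2; NADH fluorescence (360/450 nm) read 5 times over 30-s intervals, last minus first.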
ALOX12 inhib = blocks human 12-lipoxygenase activity; P18054; purified 12-hLO, xylenol orange hydroperoxide absorbance; Potency, µM (highest dose often 57.1 µM), for inactives: at the top dose activity change, negative = inhibition, actives largely listed as inhibitors; hit rate 0.12% among 150,000; AID 1452; note: potency is the fitted concentration of half-maximal effect; nearly all actives have a fitted effect of over 55% in size
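Purified human 12hLO (150 nM final) was preincubated with compounds for 15 min at room temperature in 25 mM Hepes pH 7.0, 0.01% Triton X-100, then reacted with 40 uM arachidonic acid for 30 min. Hydroperoxide was detected with ferrous iron/xylenol orange.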
15-hLO-2 inh = 15-hLO-2 (ALOX15B) enzyme inhibition | hit rate 0.56% among 110,000 | purified 15hLO-2, xylenol orange hydroperoxide absorbance | O15296 | Potency, µM (series often up to 57.1 µM), for the others: at the highest dose activity change, negative = inhibition, hits mostly inhibitors; note: potency is the fitted concentration of half-maximal effect; nearly all actives have a fitted effect of over 60% in size
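Screening format was qHTS against 50 nM purified 15hLO-2 in Hepes pH 7.5 with detergent. Activity follows hydroperoxide formation from 45 uM arachidonic acid, measured as 573:405 nm absorbance ratio of the ferric-xylenol orange complex.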
Numbers without * were called inactive; ? = inconclusive; . = not tested or not shown; [ ] = remark or other dose. This is a sample that favours compounds with a hit; in the whole collection about 5.3% have one here. Unless noted, calls come from the whole dose curve; as a rule, active = well fitted curve in the direction sought with a large enough effect; inconclusive = small, poorly fitted or top-dose-only effect, or another doubt; inactive = no such curve, though single readings can be large; an effect the other way counts as inactive or inconclusive. Unless noted, % is set by controls: 0 for no effect and ±100 for the full control effect.

SMILES | PNC assembly inh | IMPase cell inh | IMPase Li inh | HPGD inh | ALOX12 inhib | 15-hLO-2 inh
O=C(O)c1cc2ccccc2c(Cc2cc3ccccc3c(C(=O)O)c2O)c1O (tested in a mixture with another compound) | . | -2[20.6 µM] | -6% | -14% | -5%[25.6 µM] | -6%[25.6 µM]
CNC(=O)c1ccc(-n2nc(C)cc2-c2ccccc2)cc1 | ? | -9 | -2%[38.3 µM] | -19% | 1% | 0%
CCc1ccc(CNc2ccc(N3CCN(C(C)=O)CC3)cc2)cc1 | ? | 12 | 45%[38.3 µM] | -13% | ? | 13µM*
Cc1ccc(C)c(OCCOCCN2CC(C)OC(C)C2)c1C (stereo not drawn) | ? | 10 | 31%[38.3 µM] | -9% | -10% | -12%
O=C1c2cccc3c(O)ccc(c23)C(=O)N1Cc1ccccc1 | -90* | -11 | -2%[38.3 µM] | -29% | -3% | -12%
Cc1ccc(CC(=O)NCc2ccc3c(c2)OCO3)cc1 | -2 | 9 | -14%[38.3 µM] | -17% | -14% | -2%
O=C(CSc1nnc(-c2cccnc2)o1)c1cc2ccccc2oc1=O | -99* | -7 | -1%[38.3 µM] | -16% | -9% | -3%
O=C(Nc1nnc(SCC(=O)N2CCCCC2)s1)C1CCCCC1 | -27 | 4 | 1% | 14µM* | -6% | .
N#Cc1cn(-c2ccccc2)nc1-c1ccc2c(c1)OCCO2 | -100* | 5 | ? | -9% | 0% | -7%
CCOc1ccc2nc(NS(C)(=O)=O)sc2c1 | 26 | -10 | 22%[38.3 µM] | 28µM* | -1% | -16%
O=S(=O)(c1ccc(NC(=S)NCCC(c2ccccc2)c2ccccc2)cc1)N1CCOCC1 | 43 | . | 1% | -16% | ? | .
O=C(c1ccco1)[C@@H]1[C@@H]2C(=O)N(c3ccc(Br)cc3)C(=O)[C@@H]2C2c3ccccc3C=CN21 (stereo partly drawn) | 38 | -17 | -3%[38.3 µM] | ? | -21% | ?
O=C(NCc1cccnc1)Nc1ccccc1 | . | . | -2% | . | . | .
COc1ccccc1-c1cc(C(F)(F)F)nc(S(=O)(=O)CCCC(=O)N2CCOCC2)n1 | 24 | 14 | 24%[38.3 µM] | 14µM* | -3% | -7%
Cc1ccnc(NS(=O)(=O)c2ccc(NS(=O)(=O)c3ccccc3)cc2)n1 | -100* | -8 | -1% | -10% | 12% | .
CC(=O)N(C)c1nc(-c2ccc(Cl)cc2)cs1 | 42 | 4 | 2%[38.3 µM] | -9% | -3% | 1%
CCOC(=O)C1=C(Cc2ccc(Cl)cc2)C(=O)c2ccccc2C1=O | 51 | -4 | 28%[38.3 µM] | 3.5µM* | ? | 10µM*
CCCn1c(SCC(=O)Nc2ccc(OC)cc2)nnc1-c1ccncc1 | 29 | 9 | 25%[38.3 µM] | -7% | 3% | -2%
Cc1nc2ccccc2c(=O)n1/N=C/c1c(O)ccc2ccccc12 | . | . | 6% | . | . | .
Cc1csc(SCc2ccc(C(=O)O)cc2)n1 | -111* | 2 | -5%[38.3 µM] | -24% | 3% | 3%
Cc1cc(OCc2ccc(C(=O)n3cccn3)o2)ccc1Cl | -119* | -3 | 2% | 32µM* | -2% | .
Cc1ccc(/C=C/C(=O)Nc2cccnc2)o1 | ? | . | 3% | 22µM* | -2% | .
CCOP(=O)(OCC)C(NC(=O)c1cccs1)C(F)(F)F (stereo not drawn) | . | . | -6% | . | . | .
CCn1c(-c2ccc(F)cc2)n[nH]c1=S | 14 | -13 | 26%[38.3 µM] | -11% | 2% | -10%
CCC(c1nnc(SCC(=O)NCCc2ccc(Cl)cc2Cl)o1)N(C)C (stereo not drawn) | 13 | 0 | 5%[38.3 µM] | 14µM* | -5% | ?
SMILES | PNC assembly inh | IMPase cell inh | IMPase Li inh | HPGD inh | ALOX12 inhib | 15-hLO-2 inh
CSc1ccccc1NC(=O)COc1ccccc1Cl | 60 | 2 | 14%[38.3 µM] | 25µM* | -4% | 6%
CN(C)c1ccc(/C=N/n2c(COc3ccccc3)n[nH]c2=S)cc1 | -1 | . | 11% | 13µM* | -2% | .
Cc1sccc1C1C(C#N)=C(N)SC(N)=C1C#N | 19 | ? | ? | -16% | -25% | ?
CCN(CC)C(=O)CSc1nc2ncc(Cl)cc2[nH]1 | ? | -8 | -16%[38.3 µM] | 13µM* | -3% | 2%
Cc1cccc(N=Cc2[nH]c3ccc(Br)c(Cl)c3c2O)c1 | 11 | . | -1% | 14µM* | -1% | .
Cc1ccc(OCC(=O)Nc2cccc(C)n2)c(C)c1 | -25 | 3 | 24%[38.3 µM] | -8% | -2% | -4%
Cc1ccccc1OCCN1C(=O)NC2(CCc3ccccc32)C1=O (stereo not drawn) | ? | 0 | 27%[38.3 µM] | -21% | 1% | -5%
CC(=O)c1ccc(C)cc1OC(=O)c1cccc(F)c1 | . | . | 1% | . | . | .
O=C(Nc1ccc2c(c1)OCO2)C1CCCN1C(=O)OCc1ccccc1 (stereo not drawn) | -127* | 3 | 11%[38.3 µM] | 3% | -6% | 2%
Cc1ccc(Cn2nnc3c(=O)n(CC(=O)c4ccccc4)cnc32)cc1 | ? | 8 | -18%[38.3 µM] | ? | -12% | -4%
CN1c2ccccc2N(C)C1(C)c1cccc2ccccc12 | ? | -2 | 19% | -3% | -23% | .
CN(C)C(=O)n1nnnc1Cc1ccc(-c2ccccc2)cc1 | . | . | 12% | -11% | -2%[0.00818 µM] | -4%[0.0915 µM]
Cc1ccc(-c2nc3ncccc3o2)cc1NC(=O)COc1ccccc1 | -4 | 5 | 11µM* | ? | 9% | 3%
O=C1O/C(=C\Br)CC[C@@H]1c1cccc2ccccc12 | . | 7 | . | . | -3% | ?
Cc1ccc(S(=O)(=O)Cc2ccc(C(=O)NCc3ccc4c(c3)OCO4)o2)cc1 | -107* | 2 | 19%[38.3 µM] | -13% | 0% | -6%
CCN(CC)CCCCNC(=O)c1ccc(Cc2nc3ccccc3[nH]2)cc1 | . | . | . | -3% | 5% | .
CCc1c(C)nc2ncnn2c1NCCc1ccc(Cl)cc1 | . | . | 14% | . | . | .
Cc1ccc(S(=O)(=O)c2c(N)n(/N=C/c3ccco3)c3nc4ccccc4nc23)cc1C | -16 | -12 | -31%[38.3 µM] | ? | ? | 13µM*
Cc1ccc(NC(=O)CSc2ccccc2NC(=O)c2ccccc2Cl)cc1Cl | 32 | . | 9% | -10% | 3% | .
COc1cc2c(cc1NC(=O)CSCC(=O)O)oc1ccccc12 | -127* | -3 | -4%[38.3 µM] | ? | 0% | -13%
COc1ccc2c(c1)O[C@@H](c1cccc(C(F)(F)F)c1)[C@H](OC(=O)N[C@H](C)C1CCCCC1)C2=O | . | . | 8% | 0% | . | .
O=C(O)COc1ccc(Br)cc1/C=N/O | -10 | -11 | -8%[38.3 µM] | -14% | -2% | -4%
COc1ccc(Cl)cc1NC(=O)CCc1ccccc1 | -17 | 4 | 14%[38.3 µM] | -21% | 0% | -3%
COc1ccc(CCNC(=S)Nc2cc(C)ccc2C)cc1 | 3 | 1 | 40%[38.3 µM] | -14% | 7.9µM* | 25µM*
